The panel holds about 79,000 compounds, 15% with a hit somewhere; the sample as a whole holds those more often. The source made the active and inactive calls. Rule as the data show it: active = growth inhibition above about 70%; inactive = the rest.
Legend:
[1] = NCI Yeast Anticancer Drug Screen. Data for the mec2-1 strain (AID 157); details: S. cerevisiae mec2-1 strain, stronger effect = higher value
How it was run: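 mec2-1 yeast strain, carrying an alteration in DNA damage repair or cell cycle control, was exposed to compounds; growth inhibition was measured relative to vehicle-treated controls.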

[2] = NCI Yeast Anticancer Drug Screen. Data for the rad14 strain (AID 159);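 also: 0% = growth of vehicle-treated control cultures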; details: S. cerevisiae rad14 strain growth inhibition, stronger effect = higher value
How it was run: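 A mutant yeast strain defective in DNA damage repair is treated with compound; inhibition of its growth is scored against untreated, vehicle-exposed cultures.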

[3] = NCI Yeast Anticancer Drug Screen. Data for the sgs1 mgt1 strain (AID 161);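 also: 0% = growth of cultures given vehicle only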; details: S. cerevisiae sgs1 mgt1 strain, stronger effect = higher value
How it was run: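 Growth of a repair-deficient yeast mutant was monitored after compound treatment and expressed as inhibition relative to vehicle-treated cultures.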

[4] = NCI Yeast Anticancer Drug Screen. Data for the CLN2oe strain (AID 163);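 also: 0% = growth of vehicle-only control cultures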; details: S. cerevisiae CLN2oe strain, stronger effect = higher value
How it was run: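 Yeast cells carrying a defined cell-cycle control alteration were exposed to test compounds. Growth inhibition was scored against vehicle-treated control cultures.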

[5] = NCI Yeast Anticancer Drug Screen. Data for the cln2 rad14 strain (AID 165);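 also: 0% = growth equal to vehicle treated cultures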; details: S. cerevisiae cln2 rad14 strain, stronger effect = higher value
How it was run: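 Yeast carrying cln2 and rad14 alterations (cell cycle control and DNA damage repair) were exposed to compounds. Growth inhibition was measured against vehicle-treated controls.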

[6] = NCI Yeast Anticancer Drug Screen. Data for the bub3 strain (AID 167); details: S. cerevisiae bub3 mutant strain, stronger effect = higher value
How it was run: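 Steps: expose the mutant yeast strain to compound; grow alongside vehicle-treated cultures; measure growth; express inhibition against the vehicle cultures.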

[7] = NCI Yeast Anticancer Drug Screen. Data for the wt2 strain (AID 169);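 also: 0% = growth of vehicle-treated yeast cultures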; details: S. cerevisiae wt2 strain growth inhibition, stronger effect = higher value
How it was run: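 Yeast cells were exposed to test compounds, and growth inhibition was measured relative to vehicle-treated controls.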

[8] = NCI Yeast Anticancer Drug Screen. Data for the mlh1 strain (AID 171);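 also: 0% = growth of vehicle-treated control cultures of the same strain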; details: S. cerevisiae mlh1 strain growth inhibition, stronger effect = higher value
How it was run: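 Yeast carrying a defined genetic alteration in DNA damage repair or cell cycle control were exposed to test compounds. Growth inhibition was measured relative to vehicle-treated controls.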

[9] = NCI Yeast Anticancer Drug Screen. Data for the sgs1 strain (AID 173);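 also: 0% = growth of vehicle-only control cultures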; details: S. cerevisiae sgs1 mutant, stronger effect = higher value
How it was run: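 Yeast mutant strains carrying defined defects in DNA damage repair or cell cycle control were exposed to test compounds. Growth inhibition was scored against vehicle-treated controls.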

[10] = NCI Yeast Anticancer Drug Screen. Data for the mlh1 rad18 strain (AID 175); details: S. cerevisiae mlh1 rad18 strain growth inhibition, stronger effect = higher value
How it was run: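 Growth inhibition of the yeast strain was measured after compound exposure and expressed relative to vehicle-treated controls. The strain carries defined defects in DNA damage repair.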

[11] = NCI Yeast Anticancer Drug Screen. Data for the rad18 strain (AID 177); details: S. cerevisiae rad18 mutant growth inhibition, stronger effect = higher value
How it was run: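 Yeast carrying a defined DNA damage repair alteration were exposed to compounds. Growth inhibition was expressed relative to vehicle-treated controls.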

[12] = NCI Yeast Anticancer Drug Screen. Data for the rad52 strain (AID 147);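 also: 0% = growth of vehicle-treated control cultures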; details: S. cerevisiae rad52 mutant growth inhibition, stronger effect = higher value
How it was run: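 Yeast strain carrying a DNA damage repair alteration was exposed to test compounds. Growth inhibition was measured relative to vehicle-treated controls.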

[13] = NCI Yeast Anticancer Drug Screen. Data for the wt1 strain (AID 149);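 also: 0% = growth of vehicle-treated wt1 cultures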; details: S. cerevisiae wt1 strain (SPY 50644) growth inhibition, stronger effect = higher value
How it was run: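 Compounds are added to wt1 yeast cultures. Growth is then measured. Inhibition is expressed relative to vehicle-treated controls.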

[14] = NCI Yeast Anticancer Drug Screen. Data for the rad50 strain (AID 155);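 also: 0% = growth of vehicle-only cultures of the same strain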; details: S. cerevisiae rad50 strain growth inhibition, stronger effect = higher value
How it was run: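 Inhibition values express reduced yeast growth in compound-treated cultures relative to vehicle-treated controls.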

[15] = NCI Yeast Anticancer Drug Screen. Data for the rad50EPP+ strain (AID 151);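 also: 0% = growth of vehicle-treated control cultures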; details: S. cerevisiae rad50 mutant strain, stronger effect = higher value
How it was run: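 Yeast strain carrying rad50 alteration (rad50EPP+) exposed to compounds; growth inhibition measured relative to vehicle-treated controls.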

[16] = NCI Yeast Anticancer Drug Screen. Data for the mgt1 strain (AID 153); details: S. cerevisiae mgt1 mutant growth inhibition, stronger effect = higher value
How it was run: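 Yeast mgt1 strain (DNA repair/cell-cycle alteration panel) exposed to compounds; growth inhibition measured relative to vehicle-treated controls.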

[17] = at 5.0 µM (retest, dose inferred, filed as 0.5)
[18] = at 50.0 µM (retest, dose inferred, filed as 5.0)

Measured: growth inhibition

CCCCN(CCCC)C(=O)/C=C/c1ccccc1
inactive: [2]; at 1.2 µM -1% | [2]; at 3.7 µM -9% | [2]; at 11.0 µM -3% | [2]; at 33.0 µM 23% | [2]; at 100.0 µM 65% | [3]; [17] 4% | [4]; at 1.2 µM -9% | [4]; at 3.7 µM -6% | [4]; at 11.0 µM -23% | [4]; at 33.0 µM -9% | [4]; at 100.0 µM 43% | [5]; [17] 7% | [5]; [18] 20% | [5]; at 50.0 µM 68% | [6]; at 1.2 µM -2% | [6]; at 3.7 µM 10% | [6]; [17] 18% | [6]; at 11.0 µM 21% | [6]; at 33.0 µM 33% | [7]; at 1.2 µM 6% | [7]; at 3.7 µM -4% | [7]; at 11.0 µM 12% | [7]; at 33.0 µM 47% | [8]; at 1.2 µM -9% | [8]; at 3.7 µM -4% | [8]; at 11.0 µM -5% | [8]; at 33.0 µM 18% | [9]; at 1.2 µM -17% | [9]; at 3.7 µM -6% | [9]; at 11.0 µM 8% | [9]; at 33.0 µM 33% | [10]; [17] -3% | [11]; at 1.2 µM -6% | [11]; at 3.7 µM -9% | [11]; at 11.0 µM -3% | [11]; at 33.0 µM 4% | [11]; at 100.0 µM 61%
active: [1]; at 100.0 µM 79% | [3]; [18] 92% | [3]; at 50.0 µM 92.2% | [6]; [18] 76% | [6]; at 50.0 µM 74.2% | [6]; at 100.0 µM 70% | [7]; at 100.0 µM 97% | [8]; at 100.0 µM 85% | [9]; at 100.0 µM 87% | [10]; [18] 88% | [10]; at 50.0 µM 81.2%

COC(=O)CC1CCc2c(ccc3ccccc23)C1(C)C(=O)OC (centres undefined)
inactive: [12]; at 1.2 µM -1% | [12]; at 3.7 µM 2% | [12]; at 11.0 µM 14% | [12]; at 33.0 µM 5% | [12]; at 100.0 µM 32% | [13]; at 1.2 µM -2% | [13]; at 3.7 µM -4% | [13]; at 11.0 µM 7% | [13]; at 33.0 µM -10% | [13]; at 100.0 µM -1% | [14]; at 1.2 µM 1% | [14]; at 3.7 µM 2% | [14]; [17] -5% | [14]; at 11.0 µM 10% | [14]; at 33.0 µM 15% | [14]; [18] 21% | [14]; at 50.0 µM 15.3% | [14]; at 100.0 µM 37% | [1]; at 1.2 µM -3% | [1]; at 3.7 µM -2% | [1]; [17] -5% | [1]; at 11.0 µM -2% | [1]; at 33.0 µM -7% | [1]; [18] 28% | [1]; at 50.0 µM -1.05% | [1]; at 100.0 µM 6% | [2]; at 1.2 µM -2% | [2]; at 3.7 µM 1% | [2]; at 11.0 µM 2% | [2]; at 33.0 µM -5% | [2]; at 100.0 µM 10% | [3]; [17] -2% | [3]; at 50.0 µM 66% | [4]; at 1.2 µM -4% | [4]; at 3.7 µM -5% | [4]; at 11.0 µM -11% | [4]; at 33.0 µM -21% | [4]; at 100.0 µM 0% | [5]; [17] -3% | [5]; [18] 11% | [5]; at 50.0 µM 1.4% | [6]; at 1.2 µM 3% | [6]; at 3.7 µM 2% | [6]; [17] 2% | [6]; at 11.0 µM 6% | [6]; at 33.0 µM 46% | [6]; at 50.0 µM 63.5% | [7]; at 1.2 µM 1% | [7]; at 3.7 µM -8% | [7]; at 11.0 µM -1% | [7]; at 33.0 µM -5% | [7]; at 100.0 µM 12% | [8]; at 1.2 µM -5% | [8]; at 3.7 µM -2% | [8]; at 11.0 µM 0% | [8]; at 33.0 µM 14% | [8]; at 100.0 µM 57% | [9]; at 1.2 µM -24% | [9]; at 3.7 µM -30% | [9]; at 11.0 µM -18% | [9]; at 33.0 µM 13% | [10]; [17] -3% | [10]; [18] 54% | [10]; at 50.0 µM 27.6% | [11]; at 1.2 µM -10% | [11]; at 3.7 µM -4% | [11]; at 11.0 µM -2% | [11]; at 33.0 µM -3% | [11]; at 100.0 µM 20%
active: [3]; [18] 80% | [6]; [18] 75% | [6]; at 100.0 µM 71% | [9]; at 100.0 µM 79%

O=C(NO)Nc1cc(Cl)cc(Cl)c1
active: [12]; at 11.0 µM 99% | [12]; at 33.0 µM 99% | [12]; at 100.0 µM 97% | [15]; at 33.0 µM 88% | [15]; at 100.0 µM 86% | [16]; at 11.0 µM 100% | [16]; at 33.0 µM 99% | [16]; at 100.0 µM 98% | [14]; at 11.0 µM 99% | [14]; at 33.0 µM 99% | [14]; [18] 99% | [14]; at 50.0 µM 99.3% | [14]; at 100.0 µM 96% | [1]; at 11.0 µM 99% | [1]; at 33.0 µM 99% | [1]; [18] 99% | [1]; at 50.0 µM 99.2% | [1]; at 100.0 µM 98% | [2]; at 11.0 µM 99% | [2]; at 33.0 µM 98% | [2]; at 100.0 µM 98% | [3]; [18] 99% | [3]; at 50.0 µM 98.8% | [4]; at 11.0 µM 99% | [4]; at 33.0 µM 99% | [4]; at 100.0 µM 98% | [5]; [18] 99% | [5]; at 50.0 µM 99% | [6]; at 11.0 µM 99% | [6]; at 33.0 µM 99% | [6]; [18] 99% | [6]; at 50.0 µM 98.8% | [6]; at 100.0 µM 98% | [7]; at 11.0 µM 98% | [7]; at 33.0 µM 99% | [7]; at 100.0 µM 98% | [8]; at 11.0 µM 99% | [8]; at 33.0 µM 99% | [8]; at 100.0 µM 97% | [9]; at 11.0 µM 100% | [9]; at 33.0 µM 100% | [9]; at 100.0 µM 98% | [10]; [18] 99% | [10]; at 50.0 µM 99.3% | [11]; at 11.0 µM 99% | [11]; at 33.0 µM 99% | [11]; at 100.0 µM 98%
inactive: [12]; at 1.2 µM 7% | [12]; at 3.7 µM 39% | [15]; at 1.2 µM -4% | [15]; at 3.7 µM -4% | [15]; at 11.0 µM 19% | [16]; at 1.2 µM -3% | [16]; at 3.7 µM 16% | [14]; at 1.2 µM 7% | [14]; at 3.7 µM 50% | [14]; [17] 24% | [1]; at 1.2 µM -2% | [1]; at 3.7 µM 11% | [1]; [17] 0% | [2]; at 1.2 µM 8% | [2]; at 3.7 µM 20% | [3]; [17] 58% | [4]; at 1.2 µM 7% | [4]; at 3.7 µM 26% | [5]; [17] 21% | [6]; at 1.2 µM -2% | [6]; at 3.7 µM 10% | [6]; [17] -17% | [7]; at 1.2 µM -3% | [7]; at 3.7 µM 6% | [8]; at 1.2 µM 4% | [8]; at 3.7 µM 31% | [9]; at 1.2 µM -2% | [9]; at 3.7 µM 54% | [10]; [17] 64% | [11]; at 1.2 µM 3% | [11]; at 3.7 µM 34%

Reference: PubChem BioAssay (NCI)
